Test systems include MOLT-4 leukemia; SR leukemia; RPMI-8226 leukemia; OVCAR-8 ovarian; OVCAR-5 ovarian; OVCAR-4 ovarian; SK-OV-3 ovarian; IGROV1 ovarian; OVCAR-3 ovarian; HS 578T breast; NCI/ADR-RES ovarian; T-47D breast; BT-549 breast; MDA-MB-435 melanoma; SW-620 colon; MCF7 breast; HCT-116 colon; HCC-2998 colon; KM12 colon.
Test in all cases: NCI-60 one-dose screen, 48 h (100 = growth as untreated, 0 = no growth, -100 = all killed)
Details in all cases: 10 µM unless noted

In PubChem BioAssay (NCI) one finds growth data, which are given here for 8 compounds.

The panel holds about 83,000 compounds, 20% with a hit somewhere; the sample as a whole holds those more often.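 The endpoint reported here, percent growth, reads 100 for growth as untreated, 0 for no net growth and -100 for all cells dead.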 Unmarked numbers belong to inactive results. The source made the active and inactive calls. How the source made its calls: active means growth percent below 10; inactive means the rest.

Take `C[C@]12CC[C@@H]3c4ccc(Oc5nc(N6CC6)nc(N6CC6)n5)cc4CC[C@H]3[C@@H]1CCC2=O`: the growth in the assay with MOLT-4 leukemia is -25.2% (active); in the assay with SR leukemia, -5.09% (active); with RPMI-8226 leukemia, 0.429% (active); in the assay with OVCAR-8 ovarian, 36.4%; with OVCAR-5 ovarian, 101%; with OVCAR-4 ovarian, 31.6%. Also, the growth in the assay with SK-OV-3 ovarian is 36.1%; with IGROV1 ovarian, 27.8%; with OVCAR-3 ovarian, 15.6%; in the assay with HS 578T breast, 45.4%; in the assay with NCI/ADR-RES ovarian, 41.2%; with T-47D breast, 33.7%. Further, the growth is 53.9% in the assay with BT-549 breast; 48.5% in the assay with MDA-MB-435 melanoma; 25.1% with SW-620 colon; 20.6% in the assay on MCF7 breast; 26.7% in the assay with HCT-116 colon; 37% in the assay with HCC-2998 colon. Further, the growth in the assay with KM12 colon was 50%.

On to `CC[C@H](C)[C@H](NC(=O)C12C3C4C1C1C2C3C41NC)C(=O)N(C)[C@H](C[C@@H](OC(C)=O)c1nc(C(=O)N[C@@H](Cc2ccccc2)C[C@H](C)C(=O)OC)cs1)C(C)C` (stereo partly specified), for which the growth is 24.9% in the assay on MOLT-4 leukemia; 20% in the assay with SR leukemia; 3.54% (active) in the assay on RPMI-8226 leukemia; 20.4% in the assay on OVCAR-8 ovarian; 43.5% with OVCAR-5 ovarian; 45.5% in the assay on OVCAR-4 ovarian. The growth in the assay on SK-OV-3 ovarian was 17.1%; with IGROV1 ovarian, 36.9%; in the assay on OVCAR-3 ovarian, -28.1% (active); in the assay with HS 578T breast, 13%; in the assay with NCI/ADR-RES ovarian, 72.6%; in the assay with T-47D breast, 40.5%. Moreover, the growth with BT-549 breast was 2.04% (active); in the assay with MDA-MB-435 melanoma, -27.9% (active); in the assay with SW-620 colon it was 21.6%; with HCT-116 colon, 4% (active); in the assay with HCC-2998 colon, 15.9%; with KM12 colon, 15%.

Take `CCOP(=O)(NC[C@H]1O[C@](O)(CO)[C@@H](O)[C@@H]1O)OCC`: the growth in the assay on MOLT-4 leukemia was 95.9%; in the assay with SR leukemia it was 97.1%; in the assay on RPMI-8226 leukemia, 101%; in the assay on OVCAR-8 ovarian it was 103%; in the assay on OVCAR-5 ovarian, 112%; in the assay with OVCAR-4 ovarian, 103%. Also, the growth in the assay with SK-OV-3 ovarian is 87.6%; in the assay on IGROV1 ovarian it was 94.5%; in the assay on OVCAR-3 ovarian it was 103%; in the assay on HS 578T breast it was 96.4%; in the assay on NCI/ADR-RES ovarian, 100%; in the assay on T-47D breast it was 98.1%. The growth was 87.1% in the assay on BT-549 breast; 106% with MDA-MB-435 melanoma; 104% in the assay on SW-620 colon; 95.1% with MCF7 breast; 95.6% in the assay with HCT-116 colon; 103% in the assay on HCC-2998 colon. The growth in the assay on KM12 colon is 99.3%.

Consider `CCOC(=O)C(Cc1ccc(N(CCCl)CCCl)cc1)NC(=O)C(CC(C)C)NC(C)=O` (stereo unspecified), for which the growth was 6.43% (active) in the assay on MOLT-4 leukemia; -13.9% (active) with SR leukemia; 21% in the assay with RPMI-8226 leukemia; 32.6% in the assay on OVCAR-8 ovarian; 36.8% in the assay on OVCAR-5 ovarian; -16.2% (active) in the assay on OVCAR-4 ovarian. Also, the growth was 53.3% with SK-OV-3 ovarian; 22.5% in the assay on IGROV1 ovarian; -34.4% (active) in the assay on OVCAR-3 ovarian; 108% with HS 578T breast; 46.6% in the assay with NCI/ADR-RES ovarian; 22.5% in the assay on T-47D breast. Moreover, the growth with BT-549 breast is 65%; with MDA-MB-435 melanoma it was 44.4%; in the assay with SW-620 colon it was 9.17% (active); in the assay with MCF7 breast, 21.3%; in the assay on HCT-116 colon, 23.6%; in the assay on HCC-2998 colon, 50.8%. Moreover, the growth in the assay with KM12 colon was 71.6%.

Turning to `O=C1N[C@@H]2[C@@H](O)[C@@H](O)[C@H](O)C[C@H]2c2cc3c(c(O)c21)OCO3`, the growth is -6.14% (active) in the assay on MOLT-4 leukemia; 6.14% (active) in the assay with SR leukemia; -24.2% (active) with RPMI-8226 leukemia; -7.71% (active) in the assay with OVCAR-8 ovarian; -13.4% (active) in the assay on OVCAR-5 ovarian; -23.7% (active) in the assay on OVCAR-4 ovarian. Further, the growth with SK-OV-3 ovarian was -11.2% (active); with IGROV1 ovarian it was -7.85% (active); in the assay on OVCAR-3 ovarian, -10.8% (active); in the assay with HS 578T breast, -14.2% (active); in the assay with NCI/ADR-RES ovarian, 1.95% (active); in the assay with T-47D breast it was -8.46% (active). Also, the growth in the assay with BT-549 breast was -12.5% (active); in the assay with MDA-MB-435 melanoma, -42.2% (active); in the assay with SW-620 colon it was -0.0451% (active); with MCF7 breast, 1.73% (active); in the assay on HCT-116 colon, -1.49% (active); with HCC-2998 colon it was -22.8% (active). The growth in the assay on KM12 colon was -11.5% (active).

For the compound `CC[C@H](C)[C@H](NC(=O)[C@H]1CCCCN1C)C(=O)N(C)[C@H](CC(=O)c1nc(C(=O)N[C@@H](Cc2ccccc2)C[C@H](C)C(=O)O)cs1)C(C)C`, the growth with MOLT-4 leukemia was 64.4%; in the assay on SR leukemia it was 27.8%; with RPMI-8226 leukemia, 43.2%; with OVCAR-8 ovarian, 96.9%; in the assay with OVCAR-5 ovarian, 107%; in the assay with OVCAR-4 ovarian it was 106%. In addition, the growth with SK-OV-3 ovarian was 91.5%; with IGROV1 ovarian, 76.5%; in the assay with OVCAR-3 ovarian, 55.8%; in the assay on HS 578T breast it was 72.2%; with NCI/ADR-RES ovarian it was 113%; in the assay on T-47D breast, 64.8%. The growth in the assay with BT-549 breast was 63%; in the assay with MDA-MB-435 melanoma, 15.5%; in the assay on SW-620 colon it was 50.2%; in the assay on MCF7 breast, 23.1%; in the assay with HCT-116 colon, 77.3%; in the assay on HCC-2998 colon, 87.9%. Further, the growth in the assay on KM12 colon is 65.1%.

For `COc1ccc(-n2c(C)nc3cc(OC)c(OC)cc3c2=O)cc1OC`, the growth with MOLT-4 leukemia is 97.2%; with SR leukemia, 95.5%; in the assay with RPMI-8226 leukemia, 104%; with OVCAR-8 ovarian, 102%; in the assay on OVCAR-5 ovarian it was 104%; with OVCAR-4 ovarian, 101%. The growth is 102% in the assay on SK-OV-3 ovarian; 102% in the assay on IGROV1 ovarian; 106% in the assay with OVCAR-3 ovarian; 101% with HS 578T breast; 102% in the assay on NCI/ADR-RES ovarian; 91.4% in the assay with T-47D breast. Besides, the growth is 102% in the assay with BT-549 breast; 104% in the assay on MDA-MB-435 melanoma; 105% in the assay on SW-620 colon; 91.8% with MCF7 breast; 98.7% in the assay on HCT-116 colon; 109% in the assay on HCC-2998 colon. In the assay on KM12 colon, the growth was 104%.

`O=C1CNC(c2ccccc2)c2cc(Cl)ccc2N1` (stereo unspecified): the growth in the assay with MOLT-4 leukemia was 93.5%; in the assay with SR leukemia it was 88.8%; with RPMI-8226 leukemia, 109%; in the assay with OVCAR-8 ovarian, 99.7%; with OVCAR-5 ovarian, 113%; in the assay with OVCAR-4 ovarian, 112%. Further, the growth in the assay on SK-OV-3 ovarian was 98.2%; in the assay on IGROV1 ovarian, 100%; with OVCAR-3 ovarian, 98%; in the assay with HS 578T breast, 109%; in the assay on NCI/ADR-RES ovarian, 100%; with T-47D breast it was 88.4%. Moreover, the growth is 122% in the assay with BT-549 breast; 108% in the assay on MDA-MB-435 melanoma; 97.2% in the assay on SW-620 colon; 97.8% in the assay with MCF7 breast; 97% with HCT-116 colon; 106% with HCC-2998 colon. For the same compound, the growth in the assay with KM12 colon was 91.2%.
